Results taken from PubChem BioAssay (EPA / NIEHS).
Active and inactive are the calls of the source. How the source made its calls: active means hit-call score of the fitted dose curve at least 0.9, where 1 is the maximum; inactive means score below 0.9.

Read-out: Matrix Metallopeptidase 1 (MMP1), MMP1 (gene 4312)
Test: BSK_BE3C_MMP1: BioMAP Diversity Plus: BE3C Assay for Matrix Metallopeptidase 1 (MMP1) Biomarker Activity (AID 2283024)
Settings: primary human bronchial epithelial cells; actives raise or lower the signal
Experimental: BSK_BE3C is a cell-based, multiplexed-readout assay that uses bronchial epithelial cell, a human lung primary cell, with measurements taken at 24 hours after chemical dosing in a 96-well plate.BSK_BE3C_MMP1 is an assay component measured in the BSK_BE3C assay. It measures MMP-1 antibody related to regulation of gene expression using ELISA technology.Data from the assay component BSK_BE3C_MMP1 was analyzed into 1 assay endpoint. This assay endpoint, BSK_BE3C_MMP1, was analyzed with bidirectional fitting relative to DMSO as the negative control and baseline of activity. Using a type of binding reporter, gain or loss-of-signal activity can be used to understand changes in the signaling as they relate to the gene MMP1. Furthermore, this assay endpoint can be referred to as a primary readout, because this assay has produced multiple assay endpoints where this one serves a signaling function. To generalize the intended target to other relatable targets, this assay endpoint is annotated to the protease intended target family, where the subfamily is matrix metalloproteinase.
The levels of cell surface (or secreted, indicated by the prefix "s") biomarker endpoints were measured by ELISA. Overt cytotoxicity to cells in confluent adherent cultures (all systems other than the BT system) was assessed by measuring total protein levels using sulforhodamine B (SRB) staining in parallel cultures at the time of biomarker measurements, indicated as SRB endpoints. For proliferation assays for adherent cell types, individual cell types are cultured at sub-confluence and relative cell numbers quantified by SRB staining at time points optimized for each system (48 h: 3C and CASM3C systems; 72 h: BT and HDF3CGF systems; 96 h: SAg system). SRB was performed by staining cells with 0.1% SRB after fixation with 10% TCA and reading wells at 560 nm.Viability and proliferation of PBMC (T cells) was quantified by Alamar Blue reduction for the SAg and BT systems. For PBMC viability (referred to as PBMC Cytotoxicity within the assay endpoint names), cells were plated (75,000/well in a 96-well plate) and then chemical samples added for 1 h before addition of activators, SEB and TSST-1 (20 ng/mL final concentration each). Cells were incubated for 90 h. Then, Alamar Blue (20 uL/well) (Invitrogen, Cat DAL1100) was added for 6 h, and the plates were read with a fluorescence microplate reader at 546/580 nm (excitation/emission). For PBMC proliferation, cells were plated and activated as above but incubated for only 16 h prior to addition of Alamar Blue. Plates were read after 6 h.

AC50, active:
OCC(CO)n1cnc(-c2ccc(F)cc2)c1-c1ccnc(Oc2ccccc2)n1 0.594 µM, Cc1c(C)c2c(c(C)c1O)CCC(C)(COc1ccc(CC3SC(=O)NC3=O)cc1)O2 (stereo not given) 33.9 µM, Oc1ccc(O)cc1 2.96 µM, O=C1OC(c2ccc(O)cc2)(c2ccc(O)cc2)c2ccccc21 3.97 µM, CCc1cc(C2=C(C(=O)O)N(c3ccccc3C(F)(F)F)S(=O)(=O)c3ccccc32)cc2c1OCO2 10.8 µM, O=C(N[C@@H](c1ccccc1)[C@@H]1CCCCN1)c1cccc(C(F)(F)F)c1Cl 31.8 µM, O=C(NS(=O)(=O)/C=C/c1cccs1)c1ccc(F)cc1Br 1.31 µM, CCCCc1nc2cccnc2n1Cc1ccc(-c2ccccc2-c2nnn[nH]2)cc1 6.21 µM, COc1ccc(C(=O)Nc2nc3ccccc3c(NCc3ccccc3)c2C#N)cc1 7.48 µM, CCN(CC)CCOc1ccc(C(=C(Cl)c2ccccc2)c2ccccc2)cc1 28 µM

outcome, inactive:
CO[C@@H]1COCC[C@@H]1N[C@@H]1CC[C@@](C(=O)N2CCc3ncc(C(F)(F)F)cc3C2)(C(C)C)C1, O=[Si]=O, CC(C)COC(=O)CCCCC(=O)OCC(C)C, S=c1[nH]c2ccccc2s1, C/C=C/C=C/C(=O)O, Cc1cn([C@H]2C=C[C@@H](CO)O2)c(=O)[nH]c1=O, CSc1ccc(Oc2ccc(S(N)(=O)=O)cc2CN(C)C)cc1C, COC(=O)CCC(=O)OC, CCCCC(CC)CO (stereo not given), CC(C)c1cccc(C(C)C)c1NC(=O)NS(=O)(=O)c1cc(C(C)(C)O)co1, Nc1nc(=S)c2[nH]cnc2[nH]1, O=Cc1ccccc1C=O, CCCCCCC(C=O)=Cc1ccccc1, CN(C)C(=O)NC1(c2ccccc2)CCN(CC[C@@]2(c3ccc(F)c(F)c3)CN(C(=O)c3ccccc3)CCO2)CC1, O=C(Oc1ccccc1)c1cccc(C(=O)Oc2ccccc2)c1, O=C(O)c1[nH]n(-c2ccc(S(=O)(=O)O)cc2)c(=O)c1N=Nc1ccc(S(=O)(=O)O)cc1, CCCCOC(=O)CCCCC(=O)OCCCC, CCCCC(CC)COP(=O)(OCC(CC)CCCC)OCC(CC)CCCC (stereo not given), CCCCCCCC(=O)OC, CN(C)CCCN(C)CCCN(C)C, CC(C)NCC(O)c1ccc(O)c(O)c1 (stereo not given), O=C(O)c1cccnc1, Cn1cnc2c1c(=O)[nH]c(=O)n2C, Cc1ccc(C(C)(C)C)c(O)c1, NC1CCCCC1, C=CCCCCCCCCCCCC, CC1=C(C)S(=O)(=O)CCS1(=O)=O, Cc1occc(=O)c1O, CC(COCC(C)OC(=O)c1ccccc1)OC(=O)c1ccccc1 (stereo not given), NC=O
